Screening results: PubChem, National Center for Advancing Translational Sciences (NCATS)
HCMV antiviral = qHTS Assay for inhibitors of the human cytomegalovirus (HCMV); HFF cells, HCMV-luciferase reporter, 72 h; hits give low values; activity change, negative = inhibition, % at 57.5 µM; 4.5% of 410,000 active; AID 1259415, 2018; in the data active means activity change below about -60%; inconclusive means no clear call, values can overlap the other calls; inactive means above about -39%
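Steps: HFFs plated, 16 h 37C; compounds added; HCMV-luciferase added to MOI 1 PFU/cell; 72 h 37C; OneGlo reagent, 5 min room temperature; luminescence read, normalized to controls.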
FMDV inh = High Throughput Screening for Foot and Mouth Disease Virus Antivirals; FMDV antiviral cell-based qHTS; Potency, µM (top dose mostly 57.9 µM), without a hit: at the highest dose activity change, negative = inhibition, most hits filed as inhibitors; 1.2% of 410,000 active; AID 1159524, 2015; calls by dose curve; tested in HEK293T cells; further: read-out not given here; potency means the concentration at half of the fitted maximal effect; nearly all actives have a fitted effect of over 45% in size
HCV inhibitor = qHTS Assay for Inhibitors of Hepatitis C Virus (HCV). 3.4% of 340,000 active. Potency, µM (top dose mostly 41.8 µM), for the others: top-dose activity change, negative = inhibition, most hits filed as inhibitors. Huh7.5.1 HCVcc-Cre infection, luciferase reporter, 44 h. AID 651820, 2012; further: potency means the concentration at half of the fitted maximal effect
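Infectious HCVcc-Cre (~0.5 moi) was added to cells just after compound, with cells seeded 4 h earlier at 1,000 per well. Luciferase activity after 44 h culture reported infection; substrate was incubated 15 min at room temperature before reading.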
LASV entry inh = qHTS for Inhibitors of binding or entry into cells for Lassa Virus; Potency, µM (top dose mostly 37.9 µM), without a hit: at the top dose activity change, negative = inhibition, usual class: inhibitors; AID 540256, 2011; 1.2% of 300,000 active; Lassa virus pseudotype entry inhibition, cell reporter; calls by dose curve; tested in HEK293 cells; further: potency means the concentration at half of the fitted maximal effect; nearly all actives have a fitted effect of over 50% in size
FBPA Giardia inh = qHTS Assay for Inhibitors of Fructose-1,6-bisphosphate Aldolase from Giardia Lamblia; A8B2U2; purified Giardia FBPA; Potency, µM (series often up to 59.6 µM), without a hit: at the highest dose activity, negative = inhibition, most hits filed as inhibitors; 0.71% of 290,000 active; further: potency means the concentration at half of the fitted maximal effect; nearly all actives have a fitted effect of over 55% in size
Target sequence (A8B2U2 whole entry, looked up): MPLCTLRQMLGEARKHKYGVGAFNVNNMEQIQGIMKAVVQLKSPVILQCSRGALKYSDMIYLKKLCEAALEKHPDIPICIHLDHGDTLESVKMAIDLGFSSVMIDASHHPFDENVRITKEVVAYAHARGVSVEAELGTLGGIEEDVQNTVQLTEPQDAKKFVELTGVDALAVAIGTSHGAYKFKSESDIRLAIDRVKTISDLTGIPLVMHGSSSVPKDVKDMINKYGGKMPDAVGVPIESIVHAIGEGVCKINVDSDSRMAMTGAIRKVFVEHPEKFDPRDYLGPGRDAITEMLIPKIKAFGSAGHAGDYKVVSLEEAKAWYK
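40 nM FBPA preincubated 10 min at RT with compound (up to 57.5 uM final), then substrate plus GAPDH/TPI/NAD/arsenate coupling and diaphorase/resazurin added. Fluorescence read after 20 min at RT, 525/598 nm.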
MARV entry inh = qHTS for inhibitors of binding or entry into cells for Marburg Virus; Marburg virus pseudotyped entry inhibition, cell reporter; Potency, µM (doses to about 37.8 µM), inactives show top-dose activity change, negative = inhibition, usual class: inhibitors; 1.8% of 300,000 active; calls by dose curve; tested in HEK293 cells; further: potency means the concentration at half of the fitted maximal effect
Active calls of the source: *; ? = inconclusive; . = no result shown; [ ] = remark or other dose. An excerpt weighted towards active compounds, which were near 8.3% of everything screened. Unless noted, the call rests on the fitted dose curve; in most records, active means well fitted curve in the direction sought with a large enough effect; inconclusive means small, poorly fitted or top-dose-only effect, or another doubt; inactive means no such curve, though single readings can be large; an effect the other way counts as inactive or inconclusive. On the % scale 0 is the no-effect control and ±100 the full control effect.

SMILES	HCMV antiviral	FMDV inh	HCV inhibitor	LASV entry inh	FBPA Giardia inh	MARV entry inh
CC(C)C[C@H]1CNC(=S)N1C[C@H]1CCCN1C[C@H](CC(C)C)N1C[C@H](Cc2ccc(O)cc2)N(CC2CCCCCC2)C1=S	-101*	-21%	.	.	.	.
Cc1cc(/C=N/n2cnnc2)c(C)n1-c1ccc(OCc2ccc(Cl)cc2)cc1	-92*	?	7.9µM*	?	-5%	?
Cc1nn(-c2nc3ccccc3s2)c(C)c1Oc1ccccc1O	.	-100%	10µM*	?	-6%	4.6µM*
CCOc1cccc2sc(N(CCN(C)C)C(=O)CCS(=O)(=O)c3ccccc3)nc12	21	-16%	22%	3%	.	?
O=C1[C@H]2[C@H]3[C@H](O)[C@H](O)C/C(=N/OC[C@@H](O)COCc4ccco4)[C@@H]3CC[C@@H]2C(=O)N1C[C@@H]1CCCO1	.	.	.	.	6%[12.9 µM]	4%[14.2 µM]
O=[N+]([O-])c1ccccc1/C=C/c1ccc2ccccc2n1	210	-24%	?	-14%[46.1 µM]	6%	?
Nc1c(Cl)ncnc1N/N=C/c1ccc2ccccc2n1	-98*	-13%	4µM*	?	-2%	16µM*
COc1ccc(S(=O)(=O)N2CCOC2CNC(=O)C(=O)NCCc2ccc(OC)c(OC)c2)cc1 (stereo unspecified)	-68*	?	?	?	3%	?
Cn1c(=O)c(-c2cc(F)cc(F)c2)nc2cnc(N3CCOCC3)nc21	.	-11%	.	.	1%	.
C/C(=N\Nc1cc(-c2ccccc2)nc(-c2ccccc2)n1)c1ccc(O)c(C)c1	-64*	5%	3.5µM*	11%	-1%	?
COc1cc(NC(=O)C2CCCN(S(=O)(=O)c3ccc4c(c3)oc(=O)n4C)C2)c(C(=O)O)cc1OC (stereo unspecified)	-8	0%	.	19%[46.1 µM]	.	-3%[46.1 µM]
COc1ccc2nc(N(CCN(C)C)C(=O)/C=C/c3cccs3)sc2c1	-70*	?	?	.	-1%	.
COc1ccc(Br)cc1CN(C)CC(=O)Nc1c(Cl)cccc1Cl	-61*	-5%	6%	-15%	24%	-5%
CCOc1cc(C(=O)OCc2ccc([N+](=O)[O-])cc2)ccc1OCC(=O)N1CCOCC1	-9	-29%	-25%	?	.	-1%
CCC(=NCCO)c1c(O)n(C2CCCCC2)c(=O)[nH]c1=O	15	-5%	14%	-15%	-10%	4%
Oc1ccc2ccccc2c1-c1sc(Nc2ccccc2)n[n+]1-c1ccc(F)cc1	8	-7%	-8%	.	1%	.
O=[N+]([O-])c1ccc2ncnc(N3CCN(Cc4ccc5c(c4)OCO5)CC3)c2c1	-80*	?	?	.	18%	.
Cc1c(C(=O)NC2CCCCCC2)sc2ncnc(NCC3CCCO3)c12 (stereo unspecified)	.	-9%	.	.	.	.
O=C1NC2C(O)C(O)C(O)C(O)C2c2cc3c(c(O)c21)OCO3 (stereo unspecified)	-98*	?	?	0.14µM*	.	?
CCCCCCc1nc2ccccc2c(=O)n1NC(=O)c1c(O)c2c(n(CC(C)C)c1=O)CCCC2	-93*	-4%	19%	?	4%	-3%[46.1 µM]
CC(=O)N1CCN(C(=O)c2cccc(S(=O)(=O)N3c4ccccc4CC3C)c2)CC1 (stereo unspecified)	-19	4%	-6%	-24%[46.1 µM]	.	1%[46.1 µM]
CCc1cc2c(nc1CC)CCCN2CCOC	3	.	.	.	.	.
CC(C)=CCC/C(C)=C/CC/C(C)=C/CC/C(C)=C/CC1=C(C)C(=O)c2ccccc2C1=O	65	?	-24%	.	?	.
Cc1ccc(/C=N/n2c(C)nc3ccccc3c2=O)o1	15	26%	30%	.	-5%	.
O=C(C1CCC(CNc2nc(=S)[nH]c3ccccc23)CC1)N1CCN(c2ccc(F)cc2)CC1 (stereo unspecified)	-28	18µM*	?	?	8%	?
CCN(CC)CCN1C(=O)C(=O)/C(=C(\O)c2ccc(Cl)cc2)[C@@H]1c1ccncc1	.	.	.	.	.	2%
CC(=O)N1c2ccc(S(=O)(=O)N3CCC(C(=O)Nc4cccc(C)c4)CC3)cc2CC1C (stereo unspecified)	-68*	?	?	?	8%	?
